In the library only some 2.4% were active in any assay of this set; here they are far more common.
SENP6 block: SENP6 protease inhibitors, primary screen, biochemical, luminescence, uHTS | Sentrin-specific protease 6 (Homo sapiens), Q9GZR1 | Recombinant SENP6 catalytic domain, aminoluciferin luminescence | inhibition, % at 10 µM | actives 1.8% (n = 330,000) | AID 2599, 2010;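 active means inhibition above about 50% at the single tested dose, limit read from the data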;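 further: plate controls were DMSO wells with enzyme for no effect and DMSO wells lacking enzyme for full effect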
SENP7 inh: SENP7 protease inhibitors, primary screen, biochemical, luminescence, uHTS; Sentrin-specific protease 7 (Homo sapiens), Q9BQF6; recombinant SENP7, Z-RLRGG-aminoluciferin luminescence, 40 min; inhibition, % at 5 µM; actives 1.5% (n = 330,000); AID 434973, 2010;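 active means inhibition above about 50% at the single test dose, limit read from the data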;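 further: plate controls were DMSO with enzyme for no effect and no enzyme buffer wells for full effect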
Target sequence (Q9BQF6 706-1050 limits assumed): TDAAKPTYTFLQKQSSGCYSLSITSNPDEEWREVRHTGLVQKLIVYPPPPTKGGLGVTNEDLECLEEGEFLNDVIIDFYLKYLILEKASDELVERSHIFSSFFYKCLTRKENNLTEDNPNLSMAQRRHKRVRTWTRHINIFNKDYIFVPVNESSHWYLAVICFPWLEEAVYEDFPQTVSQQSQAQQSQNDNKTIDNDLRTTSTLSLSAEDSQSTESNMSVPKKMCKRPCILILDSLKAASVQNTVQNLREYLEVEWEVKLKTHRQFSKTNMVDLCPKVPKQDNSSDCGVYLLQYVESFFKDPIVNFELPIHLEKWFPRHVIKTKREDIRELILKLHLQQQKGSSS
SENP8 block-1: SENP8 protease inhibitors, primary screen, biochemical, luminescence; inhibition, % at 10 µM; AID 2540, 2010; Sentrin-specific protease 8 (Homo sapiens), Q96LD8; purified SENP8, Z-RLRGG-aminoluciferin cleavage; actives 1.2% (n = 330,000); in the data active means inhibition above about 50%
Platelet DG rel: inhibitors of platelet dense granule secretion, primary screen, cell-based, MLPCN, human platelets; human platelet-rich plasma, SFLLRN dense granule ATP release, luminescence; inhibition, %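 (compounds screened at 7.5 µM in platelet-rich plasma)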; actives 0.22% (n = 300,000);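 active means mean replicate score, as percent of positive control, at or above 50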
SENP8 block-2: human SENP8 protease inhibitors, primary screen, biochemical, fluorescence, Nedd8 protein substrate, uHTS; recombinant SENP8; inhibition, % at 20 µM; actives 0.64% (n = 360,000); in the data active means inhibition mostly above about 40%, no sharp cut-off; inactive means mostly below about 27%
SENP8 confirm: SENP8 protease inhibitors, retest, confirmation, biochemical, luminescence, single concentration | AID 488912, 2010 | actives 40% (n = 6,200) | inhibition, % at 12.5 µM | Recombinant SENP8, Z-RLRGG-aminoluciferin luminescence, 60 min | shares compounds with SENP7 inh;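 active means mean inhibition across replicates above about 50%, limit read from the data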
SENP6 confirm: SENP6 protease inhibitors, confirmation, biochemical, luminescence, single concentration | shares compounds with SENP7 inh | actives 58% (n = 6,200) | recombinant SENP6, Z-RLRGG-aminoluciferin luminescence | inhibition, % at 12.5 µM
SENP7 confirm: SENP7 protease inhibitors, retest, confirmation, biochemical, luminescence, single concentration; actives 69% (n = 6,200); shares compounds with SENP7 inh; inhibition, % at 12.5 µM; recombinant SENP7, Z-RLRGG-aminoluciferin luminescence, 40 min
Casp3 select: caspase-3 protease inhibitors, confirmation, selectivity assay for SENP inhibitor project, biochemical, single concentration; shares compounds with SENP7 inh; purified caspase-3, Z-DEVD-aminoluciferin luminescence, 60 min; inhibition, % at 12.5 µM; actives 60% (n = 6,200);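 active means mean inhibition above about 50%, limit read from the data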;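 further: plate controls were enzyme with DMSO for no effect and wells without caspase-3 for full effect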
Target sequence (P42574 28-227 limits assumed): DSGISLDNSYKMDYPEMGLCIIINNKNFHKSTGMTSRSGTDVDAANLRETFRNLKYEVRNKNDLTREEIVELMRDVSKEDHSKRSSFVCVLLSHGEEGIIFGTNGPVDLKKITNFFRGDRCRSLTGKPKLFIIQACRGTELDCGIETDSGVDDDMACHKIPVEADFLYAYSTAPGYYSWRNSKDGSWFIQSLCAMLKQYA
SENP luc ctr: luminescence interference (SENP counter-screen). Pre-incubated SENP8/Z-RLRGG-aminoluciferin, luciferase luminescence interference. actives 39% (n = 6,200). shares compounds with SENP7 inh. inhibition, % at 12.5 µM;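 active means mean inhibition above about 50% when retested at one dose, limit read from the data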;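 further: plate controls were DMSO wells with completed reaction for no effect and substrate without enzyme for full effect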
Starred values were filed as active, the others as inactive; ? = inconclusive; . = no result shown.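 How the source made its calls, unless noted: active means mean inhibition above about 50% in the one-dose retest (limit read from the data); inactive means the rest.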

SMILES | SENP6 block | SENP7 inh | SENP8 block-1 | Platelet DG rel | SENP8 block-2 | SENP8 confirm | SENP6 confirm | SENP7 confirm | Casp3 select | SENP luc ctr
CC1=NN(C(N)=S)C(=O)C1N=Nc1ccc(Cl)cc1 (centres undefined) | 88.5* | 76.7* | 86.4* | -0.4 | 32.9 | -1.2 | 72.2* | 35.1 | 29.8 | 14.4
COCCNC(=O)c1noc2c1CCc1cc(OC)ccc1-2 | 17.4 | 11.4 | -3.0 | -16.6 | 9.2 | . | . | . | . | .
CC(C)CCn1c(SCC(=O)Nc2ccccc2C(F)(F)F)nc2nccnc2c1=O | 8.2 | 5.3 | 3.0 | 2.2 | 18.0 | . | . | . | . | .
O=C(/C(C=Nc1ccc(F)cc1)=C(/O)c1ccco1)C(F)(F)F | 77.1* | 79.1* | 46.5 | 21.7 | -116.6 | -1.6 | 4.1 | 12.4 | 35.5 | 28.7
COc1ccc(/C=C2\CCC(C3CCCC3)C2=O)c(OC)c1 (centres undefined) | -12.3 | -6.6 | -9.0 | 15.1 | 18.0 | . | . | . | . | .
COc1ccc(N2CSC3=C(C#N)C(c4cccc(OC)c4OC)CC(=O)N3C2)cc1 (centres undefined) | 4.5 | 10.4 | 12.1 | 21.9 | -15.6 | . | . | . | . | .
O=C(Nc1nc2ccccc2[nH]1)c1cccc(Cl)c1 | 57.1* | 68.3* | 24.5 | -6.2 | -8.5 | -9.3 | 17.3 | 86.4* | 65.7* | 8.3
Cc1cc(C(=O)Nn2cnnc2)ccc1[N+](=O)[O-] | 81.3* | 77.8* | 71.8* | 9.4 | 16.7 | 68.9* | 65.0* | 92.4* | 92.6* | 76.5*
Clc1ccc(-c2cn3cc(Br)ccc3n2)cc1Cl | 63.1* | 27.8 | 58.7* | -0.1 | -12.8 | -10.7 | 23.0 | -10.9 | 28.2 | -16.3
CCN(CC)C(=O)CSc1ncnc2c(-c3ccc(OC)cc3)nsc12 | 50.9* | 34.1 | 52.4* | ? | . | . | . | . | . | .
COc1cc(C(=O)Nc2ccc3c(c2)OCCO3)ccc1OC(F)F | 82.2* | 77.0* | 62.4* | 14.2 | 11.2 | 6.0 | 71.2* | 90.0* | 75.9* | 75.2*
[O-][n+]1c2c(nc3c1-c1ccccc1C3O)CCCC2 (centres undefined) | 5.3 | 2.1 | 4.4 | -5.3 | . | . | . | . | . | .
O=C(CSc1ncnc2ccccc12)c1cccs1 | -65.6 | 55.9* | 8.4 | 1.6 | 2.2 | 30.1 | 51.8* | 87.4* | 26.9 | 7.2
CC(C)(C)S(=O)N1Cc2cc(C(=O)N3CCOCC3)nc(-c3cccc(Br)c3)c2[C@@H]1CCO (some centres undefined) | . | . | . | . | -17.3 | . | . | . | . | .
O=Cc1ccc(OCc2ccc3c(c2)OCO3)cc1 | 77.5* | 70.6* | 61.9* | 10.2 | 32.4 | 73.1* | 73.1* | 91.8* | 80.9* | 83.0*
CC(=O)Nc1ccc(NC(=O)c2cc(=O)c3cc(C)c(C)cc3o2)cc1 | 1.4 | -2.4 | 5.8 | -0.8 | -2.2 | . | . | . | . | .
CC(/C=N/NC(=O)c1ccncc1)=C\c1ccccc1 | -4.8 | 5.0 | -7.5 | 0.2 | 1.1 | . | . | . | . | .
O=C(NC1CCCCC1)N1CCN(Cc2nc3ccccc3c(=O)[nH]2)CC1 | 59.7* | -11.0 | -4.2 | 8.7 | 30.8 | -5.0 | -4.9 | -6.1 | -4.0 | -4.3
c1ccc(-c2ccc(-c3ccncn3)cc2)cc1 | 61.1* | 84.5* | 51.3* | 1.6 | -98.7 | 5.7 | 15.6 | 32.3 | 25.9 | 11.4
CCOC(=O)c1ccc(COc2ccc(C(C)C)cc2)o1 | -9.0 | 0.6 | -6.8 | 12.8 | -74.5 | . | . | . | . | .
O=c1cc(Cl)[nH]c(=O)n1CCNc1ncc(C(F)(F)F)cc1Cl | 58.3* | 9.6 | 33.5 | 10.9 | -39.7 | 52.4* | 48.6 | 76.8* | 73.0* | 9.8
Cc1cc(O)c(C(C)C)cc1N=Cc1ccc(N(C)C)cc1 | . | . | . | . | 38.3 | . | . | . | . | .
Cc1cc(C(=O)Nc2nc3c(s2)CCCC3)cs1 | 83.7* | 86.0* | 67.2* | 4.4 | -4.3 | 1.8 | 74.6* | 97.7* | 83.7* | 21.2
COC(=O)c1cc(=O)nc(NN=C2CCCCC2)s1 | . | . | . | . | 14.6 | . | . | . | . | .
CC(/C=N/NC(=O)c1cccc(F)c1)=C\c1ccccc1 | 83.0* | 78.9* | 67.4* | -20.1 | -2.9 | 75.9* | 77.6* | 94.6* | 81.5* | 71.3*
SMILES | SENP6 block | SENP7 inh | SENP8 block-1 | Platelet DG rel | SENP8 block-2 | SENP8 confirm | SENP6 confirm | SENP7 confirm | Casp3 select | SENP luc ctr
Cc1ccccc1-c1nnc(-c2ccccc2)o1 | 86.9* | 82.6* | 82.5* | 4.3 | 16.7 | 78.4* | 87.9* | 97.9* | 83.8* | 73.5*
CCc1ccc2oc(-c3cc(N)cc(C)c3O)nc2c1 | 78.7* | 53.6* | 74.6* | . | -110.1 | 35.2 | 50.1* | 77.6* | 58.4* | 7.3
CCCCN(C(=O)Cc1cccc(F)c1)c1c(N)n(CCC)c(=O)[nH]c1=O | -32.3 | -6.6 | -7.9 | -20.4 | 2.7 | . | . | . | . | .
Cn1c(=O)c2c(ncn2CC(=O)N/N=C/C=C/c2ccccc2[N+](=O)[O-])n(C)c1=O | -44.4 | -8.8 | -5.3 | 1.3 | . | . | . | . | . | .
CC1CCN(C(=O)c2cc3c(ccc4ccccc43)o2)CC1 | 92.8* | 90.4* | 89.0* | 25.8 | 8.1 | 89.0* | 89.6* | 98.5* | 78.3* | 76.2*
Cc1ccc(NCc2ccccc2O)cc1C | 52.5* | 34.5 | 42.4 | 1.8 | 8.3 | 39.5 | 40.3 | 74.3* | 41.0 | 57.4*
COc1ccc(CCNc2ncnc3c2nnn3Cc2ccccc2)cc1OC | 3.6 | 8.3 | 5.1 | -3.4 | -26.3 | . | . | . | . | .
O=c1oc(CCCO)cc2ccc(/C=C/c3cccc([N+](=O)[O-])c3)cc12 | 21.5 | 61.2* | 1.9 | . | -24.1 | 7.9 | 16.8 | 30.5 | 29.5 | 4.0
CCc1ccc(OCc2nc(-c3ccccn3)no2)c(Br)c1 | 92.9* | 90.9* | 90.5* | 5.0 | -1.5 | 95.1* | 96.3* | 100.9* | 87.1* | 79.1*
O=C(N1CCN(c2ccccc2F)CC1)C1(c2cccs2)CCOCC1 | -8.7 | -6.4 | -8.5 | -83.8 | 16.4 | . | . | . | . | .
CCc1cccc2c(C(=O)COC(=O)c3ccccc3)c[nH]c12 | 60.3* | 53.3* | 24.9 | 6.9 | 17.6 | 7.3 | 5.2 | 73.4* | 23.2 | 46.1

High-throughput results deposited in PubChem by several laboratories.
